A selection: hits, their analogues and other compounds. The true share with any hit is near 0.9%.
RECQ1 helicase: RECQ1 (human) helicase inhibition | RECQ1 DNA unwinding, red fluorescence kinetic read | actives 0.54% (n = 240,000) | P46063 | Potency, µM (top dose mostly 57.3 µM), most hits filed as inhibitors; further: nearly all actives have a fitted effect of over 30% in size
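50 nM RECQ1T1 preincubated 15 min with compound in Tris pH 8.0 buffer with MgCl2, DTT, Tween-20 and 2.5 ug/ml poly(dI-dC); started with 200 nM TAMRA/BHQ-2 forked duplex and 2 mM ATP. Unwinding read as fluorescence (525/598 nm), two reads 2 h apart.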
BLM inh: Bloom syndrome helicase (human) inhibition. recombinant BLM DNA unwinding, fluorescence dequenching. Potency, µM (series often up to 56.1 µM), hits mostly inhibitors. actives 0.2% (n = 350,000); further: nearly all actives have a fitted effect of over 35% in size
GCN5L2 inh: inhibitors of human GCN5L2 histone acetyltransferase | Potency, µM (highest dose often 58.9 µM), hits mostly inhibitors | actives 0.21% (n = 390,000) | AID 504327 | Q92830 | GCN5L2 HAT assay, ThioGlo1 CoA-SH fluorescence
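Free CoA generated was detected with ThioGlo1 (50uM) fluorescence at Ex340nm/Em540nm, read immediately and after 20 min at room temperature. Enzyme, 20 nM in HEPES pH 7.5 buffer, saw compounds 15 min before adding 75uM H3(1-25) peptide and 70uM acetyl-CoA.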
Lamin A splicing: LMNA splicing modulation | HeLa LMNA splicing GFP/RFP minigene ratio, 48 h | Potency, µM (series often up to 46.1 µM), most hits filed as inhibitors | actives 0.01% (n = 200,000) | AID 1487; active means well fitted inhibition curve with a large enough effect in the signal ratio, with a control signal flat, not every such curve was filed as active; inconclusive means small, poorly fitted or top-dose-only effect, or effect the other way, or a change in a side signal; the % refers to the signal ratio
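S3 HeLa stable clones carrying a lamin A-EGFP splicing minigene plus DsRed2 were seeded at 600 cells/well in Opti-MEM with 2% FBS, pin-dosed and incubated 48 h at 37°C. Acumen cytometry (488 nm) gave the GFP/RFP total-intensity ratio.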
APE1 inh-1: inhibitors of human APE1 endonuclease; P27695; recombinant APE1, TAMRA/BHQ-2 abasic DNA cleavage fluorescence; Potency, µM (doses to about 65.8 µM), usual class: inhibitors; actives 0.35% (n = 350,000); further: nearly all actives have a fitted effect of over 55% in size
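Readout is kinetic fluorescence (ex 525, em 598 nm) from cleavage of 50 nM TAMRA/BHQ-2 THF abasic duplex by 0.75 nM APE1, compound added 15 min beforehand at RT.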
TDP1 inh: inhibitors of human tyrosyl-DNA phosphodiesterase TDP1 | Q9NUW8 | Potency, µM (highest dose often 130 µM), actives largely listed as inhibitors | actives 0.28% (n = 350,000) | recombinant TDP1, AlphaScreen DNA substrate cleavage | AID 485290; further: nearly all actives have a fitted effect of over 40% in size
Target sequence (Q9NUW8 whole entry, looked up): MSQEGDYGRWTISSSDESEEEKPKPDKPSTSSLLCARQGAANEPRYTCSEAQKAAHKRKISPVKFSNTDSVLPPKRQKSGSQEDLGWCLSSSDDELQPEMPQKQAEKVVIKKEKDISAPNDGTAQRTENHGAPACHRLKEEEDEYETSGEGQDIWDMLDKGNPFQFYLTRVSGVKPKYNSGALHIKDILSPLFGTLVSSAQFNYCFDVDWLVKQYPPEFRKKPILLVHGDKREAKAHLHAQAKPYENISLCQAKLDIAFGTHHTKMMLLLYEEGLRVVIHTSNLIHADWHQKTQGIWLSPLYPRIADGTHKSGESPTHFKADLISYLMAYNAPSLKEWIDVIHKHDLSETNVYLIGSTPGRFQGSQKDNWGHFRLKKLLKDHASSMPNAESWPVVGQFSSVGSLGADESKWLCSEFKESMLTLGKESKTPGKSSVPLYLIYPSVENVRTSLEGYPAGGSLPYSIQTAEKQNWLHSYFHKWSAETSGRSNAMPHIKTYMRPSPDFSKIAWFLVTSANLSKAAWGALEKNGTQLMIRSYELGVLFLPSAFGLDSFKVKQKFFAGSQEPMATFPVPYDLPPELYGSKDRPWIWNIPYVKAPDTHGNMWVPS
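Here, a 5' biotin and 3' phosphotyrosine-FITC DNA oligonucleotide reports Tdp1 activity: intact substrate bridges AlphaScreen beads, while cleavage leaves a 3' phosphate and drops signal. All incubations at room temperature.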
APE1 dye cs: displaces fluorescent dye from DNA, flagging APE1 artifacts; actives 7% (n = 480); shares compounds with APE1 inh-1; Potency, µM (series often up to 28.5 µM), usual class: inhibitors; DNA fluorescent dye displacement counterscreen, fluorescence; AID 2564;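 further: loss of thiazole orange fluorescence as the dye is displaced from duplex DNA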
Endo IV inh: Endo IV (E. coli) inhibition counter-screen; shares compounds with APE1 inh-1; actives 4% (n = 560); E. coli Endo IV, fluorogenic AP-site DNA cleavage; Potency, µM (series often up to 27.1 µM), most hits filed as inhibitors
APE1 inh-2: APE1 (human) endonuclease inhibition, confirmation; shares compounds with APE1 inh-1; purified APE1, fluorogenic abasic-site DNA cleavage; Potency, µM (top dose mostly 57.1 µM), actives largely listed as inhibitors; actives 44% (n = 750); further: nearly all actives have a fitted effect of over 30% in size
APE1 FP: compounds that displace a DNA probe from human APE1; shares compounds with APE1 inh-1; actives 7% (n = 480); AID 2573; APE1 binding to TAMRA-labelled double-stranded DNA, fluorescence polarization displacement; Potency, µM (top dose mostly 28.5 µM), most hits filed as inhibitors
A number is an active result; - = inactive; ? = inconclusive; . = not tested or not shown; ! = a repeat was not active. Unless noted, the call rests on the fitted dose curve; in most records, active means well fitted curve in the direction sought with a large enough effect; inconclusive means small, poorly fitted or top-dose-only effect, or another doubt; inactive means no such curve, though single readings can be large; an effect the other way counts as inactive or inconclusive.

SMILES | RECQ1 helicase | BLM inh | GCN5L2 inh | Lamin A splicing | APE1 inh-1 | TDP1 inh | APE1 dye cs | Endo IV inh | APE1 inh-2 | APE1 FP
CCOC(=O)/C=C/C(=O)OCC(=O)Nc1ccc(Cl)cn1 | - | - | ? | - | - | - | . | . | . | .
OCC1O[C@H]([S-])[C@H](O)[C@@H](O)[C@@H]1O.[Au+] (some centres not stated) | . | . | - | . | . | . | . | . | . | .
Cc1cc(C=O)c(C)n1-c1ccc(Cl)c(C(=O)O)c1 | 28µM | - | - | . | 5.6µM | 45µM | - | - | 8.9µM | -
COc1cc(OC)c2c(-c3ccccc3)cc(=O)oc2c1C(CC(=O)N1CCN(c2ccccc2)CC1)c1ccc2c(c1)OCO2 (configuration not stated) | - | - | - | . | ? | ? | - | - | 13µM | -
C=C(C)[C@]12C[C@@H](C)[C@@]34OC(Cc5ccccc5)(O[C@@H]1[C@@H]3C=C(COC(=O)Cc1cc(OC)c(O)cc1I)C[C@]1(O)C(=O)C(C)=C[C@@H]41)O2 | - | - | - | . | - | - | . | . | . | .
NS(=O)(=O)c1ccc(N=Nc2ccc(=O)[nH]c2O)cc1 | - | - | - | . | 16µM | 45µM | . | . | ? | .
Cc1cc[n+](-c2[nH]c(=O)sc2/C=N/N=C(\[O-])c2ccccc2)cc1C | 28µM | - | - | - | 18µM | 40µM | - | - | ? | -
NC[C@@H](O)c1ccc(O)c(O)c1 | 14µM! | 13µM! | - | . | 1µM | ? | . | - | 4µM | .
Cc1ccc2nc(NC(=O)CCCC(=O)O)sc2c1 | - | - | - | - | ? | . | - | - | ? | -
CCCc1cc(C(=O)Cc2ccc(F)cc2)c(O)cc1O | - | - | - | ? | - | - | . | . | . | .
N#CC(C#N)=Cc1cccn1-c1ccc(C(=O)O)cc1 | 25µM | - | ? | . | 13µM | 3.2µM | - | - | 35µM | -
CCNc1cccc(S(=O)(=O)N2CCN(S(=O)(=O)c3ccc4c(c3)OCCO4)CC2)c1 | . | . | . | . | . | - | . | . | . | .
C/C=C1\COC(C(=O)NCCN2CCOCC2)(C(F)(F)F)C=C1C=C(C)C (configuration not stated) | - | - | . | . | - | - | . | . | . | .
COc1ccc(-n2c(C)cc(C=O)c2C)cc1Cl | - | - | - | - | - | - | . | . | . | .
Cc1ccc(-c2nn(-c3ccccc3)cc2/C=C2\SC(=S)N(CC(=O)O)C2=O)cc1 | - | - | ? | . | ? | - | . | . | . | .
CCOC(=O)CNS(=O)(=O)c1cc(-c2nn(C)c(=O)c3ccccc23)ccc1C | - | - | - | - | 35µM | 50µM | - | - | 10µM | -
O=C(CSc1nnc(-c2cccc(S(=O)(=O)N3CCCC3)c2)n1-c1ccccc1)Nc1ccc(C(=O)O)cc1 | - | ? | - | . | - | 79µM | . | . | ? | .
O=c1cc(-c2ccc(O)cc2)oc2c(C3OCC(O)C(O)C3O)c(O)c(C3OC(CO)C(O)C(O)C3O)c(O)c12 (configuration not stated) | - | - | - | . | 20µM | . | - | - | 4.5µM | -
CC(C)CN(C[C@@H](OP(=O)(O)O)[C@H](Cc1ccccc1)NC(=O)O[C@@H]1CCOC1)S(=O)(=O)c1ccc(N)cc1 | . | - | - | . | . | . | . | . | . | .
Cc1cc[n+](-c2[nH]c(=O)sc2/C=N/N=C(\[O-])c2ccccc2)cc1 | - | - | - | . | - | 40µM | . | . | 40µM | .
Cc1ccc(C(=O)Nc2cccc(C(F)(F)F)c2)cc1Nc1ccccn1 | - | - | - | . | 35µM | - | - | - | ? | -
O=C(COC(=O)CCNS(=O)(=O)c1cccc(C(F)(F)F)c1)NC(=O)NC1CCCCC1 | - | - | - | - | ? | - | - | - | ? | -
Cc1ccc(NC(=O)CN2C(=O)N/C(=C\c3cccn3-c3cccc(C(=O)O)c3)C2=O)cc1 | ? | - | ? | - | 3.5µM | 2.8µM | - | - | 14µM | 14µM
O=C(O)/C=C1\NC(=O)c2ccccc21 | - | - | - | - | - | - | . | . | . | .
Cc1cccc(NC(=O)CN2C(=O)S/C(=C\c3ccc(-c4cccc(C(=O)O)c4C)o3)C2=O)c1 | - | ? | - | . | ? | 25µM | . | . | 25µM | .
SMILES | RECQ1 helicase | BLM inh | GCN5L2 inh | Lamin A splicing | APE1 inh-1 | TDP1 inh | APE1 dye cs | Endo IV inh | APE1 inh-2 | APE1 FP
COc1ccc(-c2cc(=O)c3c(O)c(OC)c(OC)c(OC)c3o2)cc1OC | - | - | - | ? | - | - | . | . | . | .
CCn1c(=S)[nH]c2scc(-c3cccs3)c2c1=O | - | - | - | - | - | - | . | . | . | .
COc1ccc(C2Nc3ccccc3C(=O)N2CC(C)(C)C)cc1COc1ccc(NC(C)=O)cc1 (configuration not stated) | . | . | . | . | . | - | . | . | . | .
O=C(Nc1cccnc1)c1cnn2c1NC(=C1CC1)C=C2C(F)F | . | . | . | . | - | . | . | . | . | .
NS(=O)(=O)c1ccc(N/N=C/c2ccc(O)c(O)c2O)c([N+](=O)[O-])c1 | 3.2µM | 16µM | ? | . | 2µM | - | 13µM | - | 5.6µM | -
Cc1cc(C(=O)O)ccc1-c1ccc(/C=C2\NC(=O)N(Cc3ccc(F)cc3)C2=O)o1 | - | - | - | . | 13µM | 4µM | ? | - | 40µM | -
CCOC(=O)NC1(Nc2ccc(Cl)cn2)Oc2ccccc2O1 | 22µM | - | - | ? | 2.5µM | . | . | . | - | .
COc1ccc2c(c1)c(=O)oc1cc3oc(C)c(C)c3cc12 | - | - | - | - | ? | . | - | - | 5.6µM | -
COc1ccc(CNC(=O)/C=C/c2ccc(OCCCF)cc2)cc1 | - | - | - | - | - | - | . | . | . | .
CCOC(=O)Nc1ccc2c(c1)nc(CN1CCN(C(C)=O)CC1)n2C | - | - | - | - | - | - | . | . | . | .
O=C(O)c1cccc(-n2cccc2/C=C/[N+](=O)[O-])c1 | ? | - | - | . | 4µM | . | - | - | 4.5µM | ?
NC(=S)n1[nH]c(-c2ccc([N+](=O)[O-])cc2)c(N=Nc2ccccc2[N+](=O)[O-])c1=O | - | - | - | ? | - | - | . | . | . | .
CCc1ccc(N2CSC3=C(C#N)C(c4cccs4)CC(=O)N3C2)cc1 (configuration not stated) | ? | - | ? | - | - | - | . | . | . | .
c1nc(NCCc2cnc[nH]2)c2cc(-c3ccc4c(c3)OCO4)ccc2n1 | . | . | . | . | . | - | . | . | . | .
